Source: PubChem
UHRF1 MBD2 ctr: UHRF1 methyl-DNA binding inhibition; Q96T88; UHRF1 binding to methylated oligo, TR-FRET; inhibition, % at 4.4 µM; 370,000 compounds, 0.75% hits; in the data active = inhibition above about 21%;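 also: UHRF1 SRA domain binding a hemimethylated CpG hairpin DNA probe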
CASP6 VEID inh: caspase-6 (human) enzyme inhibition; inhibition, % at 12.5 µM; purified caspase-6, Z-VEID-R110 cleavage fluorescence; 350,000 compounds, 0.53% hits;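 active = mean inhibition across replicates at least about 35%, with every replicate also reaching that limit, limit read from the data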
MBD2 DNA inh: MBD2-methylated oligo binding inhibition; Q9UBB5; TR-FRET, MBD2 binding to methylated oligonucleotide; inhibition, % at 4.4 µM; 370,000 compounds, 0.31% hits; AID 686964; in the data active = inhibition above about 13%
Target sequence (Q9UBB5 whole entry, looked up): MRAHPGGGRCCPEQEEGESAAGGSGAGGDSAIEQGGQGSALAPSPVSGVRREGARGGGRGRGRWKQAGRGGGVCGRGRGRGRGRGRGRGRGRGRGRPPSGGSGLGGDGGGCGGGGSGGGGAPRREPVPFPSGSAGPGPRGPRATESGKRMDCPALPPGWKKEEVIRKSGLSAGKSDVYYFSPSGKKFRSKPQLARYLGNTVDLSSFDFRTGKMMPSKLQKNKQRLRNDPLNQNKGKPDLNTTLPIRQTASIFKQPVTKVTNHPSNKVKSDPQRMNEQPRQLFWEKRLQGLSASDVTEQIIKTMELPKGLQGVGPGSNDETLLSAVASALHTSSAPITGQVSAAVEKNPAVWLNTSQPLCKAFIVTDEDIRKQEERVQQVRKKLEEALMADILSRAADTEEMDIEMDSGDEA
LEDGF integ inh: blocks HIV-1 LEDGF/p75-dependent DNA integration; inhibition, % at 3.7 µM; AID 743269; TR-FRET IN-LEDGF/p75 DNA integration, Eu/Cy5; 370,000 compounds, 0.64% hits;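 active = inhibition above the screen-wide mean plus 3 SD, cut at about 13% in these data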;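 also: signal is the Cy5 over europium emission ratio at 671 and 618 nm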
IN multimer up: HIV-1 integrase multimerization activation, counter-screen; shares compounds with LEDGF integ inh; TR-FRET HIV-1 integrase multimerization, biochemical; activation, % at 7.7 µM; 2,000 compounds, 17% hits; AID 1053131; in the data active = activation above about 8.9%
TRFRET interf: counter-screen for LEDGF/p75 integration inhibitors: TR-FRET optical interference. shares compounds with LEDGF integ inh. TR-FRET optical interference counterscreen, HIV-1 IN multimerization. inhibition, % at 7.7 µM. 2,000 tested, under 10 active;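 active = inhibition above the mean over all tested compounds plus 3 SD, which no compound reached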
IN-LEDGF confirm: confirmation of HIV-1 LEDGF/p75-dependent integration inhibitors; shares compounds with LEDGF integ inh; TR-FRET LEDGF/p75-dependent HIV-1 integration, biochemical; inhibition, % at 3.7 µM; 2,000 compounds, 36% hits; in the data active = inhibition above about 14%
A number is an active result; - = inactive; . = no result given. A selection: hits, their analogues and other compounds. The true share with any hit is near 1.4%.

SMILES	UHRF1 MBD2 ctr	CASP6 VEID inh	MBD2 DNA inh	LEDGF integ inh	IN multimer up	TRFRET interf	IN-LEDGF confirm
O=c1[nH]c(C2CCN(S(=O)(=O)c3ccc4c(c3)OCCO4)CC2)nc2c1nnn2Cc1cccc(F)c1	-	-	-	-	.	.	.
C[C@H]1CN([C@@H](C)CO)C(=O)c2cccc(NC(=O)c3ccncc3)c2O[C@H]1CN(C)S(=O)(=O)c1ccccc1	.	-	.	.	.	.	.
C[C@@H]1CN([C@H](C)CO)C(=O)c2cc(-c3cccc(F)c3)cnc2O[C@@H]1CN(C)S(=O)(=O)c1cccc(F)c1	.	-	.	.	.	.	.
CCC(=O)Nc1nc2ccccc2n1Cc1ccc(Cl)cc1	-	-	-	15	-	-	-
CCOC(=O)c1sc2nc(C)cc(C)c2c1N	-	.	-	-	.	.	.
Cc1ccc(NC(=O)C(=O)NCC2CCCO2)cc1C (configuration not stated)	-	-	-	78	-	-	-
CO[C@H]1CN(C)C(=O)c2ccc(NS(=O)(=O)c3cn(C)cn3)cc2OC[C@H](C)N(Cc2cccc(F)c2)C[C@@H]1C	.	-	.	.	.	.	.
CN(C)C(=O)N1CCN(S(=O)(=O)c2ccc3ccccc3c2)CC1	-	-	-	-	.	.	.
CNC[C@@H]1Oc2c(N)cccc2C(=O)N([C@H](C)CO)C[C@@H]1C	.	-	.	.	.	.	.
N#CC1=C(N)C(C#N)(C#N)[C@H](c2ccoc2)[C@H]2CN(Cc3ccccc3)CC=C12	-	.	-	19	-	-	-
Cc1cc(=O)c2c(O)c(O)ccc2o1	-	.	-	13.8	9.6	-	-
CC1Cc2ccccc2N1C(=O)CSCC(=O)O (configuration not stated)	-	.	-	15.9	-	-	-
CCOc1ccc(NC(=O)CN(C)c2ccc(S(=O)(=O)N3CCOCC3)cn2)cc1OCC	41.3	.	-	15.3	-	-	-
C[C@@H]1CN([C@H](C)CO)S(=O)(=O)c2ccc(/C=C/c3ccccc3)cc2O[C@H]1CN(C)C(=O)Nc1cc(F)ccc1F	.	-	.	.	.	.	.
O=C(O)C[C@@H]1C[C@H]2c3cc(NC(=O)NC4CCCCC4)ccc3O[C@H]2[C@@H](CO)O1	.	-	.	.	.	.	.
CC1=CC(C)(C)NC(=S)N1c1ccc(C)c(C)c1	-	-	-	-	.	.	.
CC1=C(C(=O)Nc2ccccc2)C(c2ccc(C)o2)n2c(s/c(=C\c3ccco3)c2=O)=N1 (configuration not stated)	-	.	-	28.5	-	-	-
CCCCOc1ccc(C(=O)N/C(=C\c2ccc([N+](=O)[O-])cc2)C(=O)OCc2ccco2)cc1	-	.	-	20.7	-	-	-
CC(C)OC(=O)N(C)C[C@@H]1OCc2cn(nn2)CCCC(=O)N([C@H](C)CO)C[C@@H]1C	.	-	.	.	.	.	.
O=C1C=C(NCCc2cc(Br)c(O)c(Br)c2)C(=O)c2ncccc21	-	96.0	-	27.8	15.7	-	75.4
O=C(Cc1ccncc1)NCC[C@@H]1CC[C@@H](NC(=O)Nc2cccc(F)c2)[C@@H](CO)O1	.	-	.	.	.	.	.
CCc1nc2c(OCC3COc4ccccc4O3)cccn2c1N(C)C(=O)c1cccc(OC)c1 (configuration not stated)	-	-	-	20	-	-	-
COCC(=O)N1[C@@H]2CN(C(=O)c3cccc(OC)c3)c3ccccc3[C@@H]2[C@@H]1CO	.	-	.	.	.	.	.
Cc1ccc(-n2c(C)cc(-c3csc(N)n3)c2C)cc1	-	.	-	-	.	.	.
O=C([C@@H]1[C@@H](CO)[C@@H]2Cn3c(cccc3=O)[C@@H]2N1Cc1ccccc1Cl)N1CCOCC1	.	-	.	.	.	.	.
SMILES	UHRF1 MBD2 ctr	CASP6 VEID inh	MBD2 DNA inh	LEDGF integ inh	IN multimer up	TRFRET interf	IN-LEDGF confirm
CC(C)c1ccc(NC(=S)NN2CCOCC2)cc1	-	-	-	-	.	.	.
Cc1cc(=O)oc2cc3c(cc12)OCCO3	-	.	-	28.6	-	-	-
C[C@@H]1CCCCO[C@@H](CN(C)C(=O)Cc2ccccc2)[C@H](C)CN([C@H](C)CO)C(=O)c2cc(NS(=O)(=O)c3cccs3)ccc2O1	.	-	.	.	.	.	.
Fc1ccccc1N1CCN(C2CCCN(Cc3ccccc3C(F)(F)F)C2)CC1 (configuration not stated)	-	-	-	16	-	-	-
O=[N+]([O-])c1ccc2c(c1)nc1n2CCN(c2ccccc2)C1	-	-	-	17	-	-	-
Fc1ccc(CNC(=S)Nc2cccc(Cl)c2)cc1	-	.	-	15.4	-	-	-
COc1cc(COC(=O)c2cnc(C)cn2)c(OC)cc1Br	-	-	-	36.7	-	-	-
C/C=C(/C)C(=O)Nc1cccc(C2=NOC3(C2)C[C@@H](C(N)=O)N(C(=O)[C@H]2CCC(=O)N2)C3)c1 (some centres not stated)	-	-	-	-	.	.	.
COc1ccc(-c2cnc3c(c2)C(=O)N([C@@H](C)CO)C[C@H](C)[C@@H](CN(C)C(=O)C2CCCCC2)O3)cc1	.	-	.	.	.	.	.
Cc1onc(-c2c(Cl)cccc2Cl)c1-c1nc2cc(Cl)ccc2c(=O)o1	-	-	-	80.9	-	-	-
O=C1CSC(c2ccc(Cl)c(Cl)c2)N1c1nccs1 (configuration not stated)	-	-	-	18	-	-	-
Oc1cccc(Nc2ccccc2)c1	-	-	-	16	26	-	-
CCC(CC)C(=O)N(C)c1c(C)nc2c(OCc3ccc(C(F)(F)F)cc3)cccn12	-	-	-	-	.	.	.
COc1ccc(NC(=O)N(C)C[C@@H]2OCCCC[C@@H](C)Oc3ccc(NC(=O)Nc4ccc(F)cc4)cc3C(=O)N([C@@H](C)CO)C[C@H]2C)cc1	.	-	.	.	.	.	.
CN(C)C(=S)Nc1nc2ccccc2s1	-	-	-	17.4	-	-	-
COc1ccc(NC(=O)CCS(=O)(=O)c2ccc(OC)cc2)cc1	-	.	-	-	.	.	.
Cc1ccn(CCC(=O)N2CCCC(N3CCN(c4ccccc4C)CC3)C2)n1 (configuration not stated)	-	-	-	57.7	-	-	-
C=CCn1c(NC(=O)c2ccccc2Cl)c(C#N)c2nc3ccccc3nc21	-	.	17.7	29.6	-	-	71.5
Cc1cccc(N=C2NC(=O)/C(=C/C=C/c3ccco3)S2)c1	-	-	-	25.8	-	-	54.7
O=C(NCCc1ccccc1)C(=O)NCC1CCCO1 (configuration not stated)	-	-	-	84	-	-	-
NNC(=O)c1cc(O)c(O)c(O)c1	29	77	-	61	39	-	63
CCCNC(=O)Nc1ccc2c(c1)C(=O)N(C)C[C@H](OC)[C@H](C)CN(Cc1cncnc1)[C@H](C)CO2	.	-	.	.	.	.	.
COc1ccc(NC(=O)N2CC(=O)N3[C@@H](CO)[C@@H](c4ccc(-c5ccc(C)cc5)cc4)[C@@H]3C2)cc1	.	-	.	.	.	.	.
NC(=O)/C(=C\c1ccco1)NC(=O)c1ccco1	-	-	-	14	-	-	-
Cc1nn(C)c(-c2n[nH]c(=S)n2Cc2ccco2)c1Cl	-	-	-	19.5	-	-	-
